This is a sample that favours compounds with a hit; in the whole collection about 2.3% have one here.
Giardia killer – kills Giardia lamblia. Giardia lamblia trophozoite viability. activity change, % at 7.66 µM, hits read low. 340,000 tested, 0.15% active. AID 540267; in the data active = activity change below about -80%; inconclusive = between about -30% and that limit;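 note: parasites exposed to compound for two days anaerobically before the ATP read; % is set by controls: 0 for no effect and ±100 for the full control effect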
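Giardia lamblia trophozoites (100 cells/well) were incubated with compounds for 48 h at 37 deg C under anaerobic conditions. Viability was read as ATP content by one-step luminescence after 15-30 min at room temperature.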
TRPV1 agonist – human TRPV1 agonism; TRPV1-expressing cells, Fluo-8 calcium influx, agonist mode; 320,000 tested, 0.19% active; activation, % at 8.33 µM; Q8NER1; in the data active = activation above about 80%; inconclusive = between about 30% and that limit; note: 0% is about no effect
Target sequence (Q8NER1 whole entry, looked up): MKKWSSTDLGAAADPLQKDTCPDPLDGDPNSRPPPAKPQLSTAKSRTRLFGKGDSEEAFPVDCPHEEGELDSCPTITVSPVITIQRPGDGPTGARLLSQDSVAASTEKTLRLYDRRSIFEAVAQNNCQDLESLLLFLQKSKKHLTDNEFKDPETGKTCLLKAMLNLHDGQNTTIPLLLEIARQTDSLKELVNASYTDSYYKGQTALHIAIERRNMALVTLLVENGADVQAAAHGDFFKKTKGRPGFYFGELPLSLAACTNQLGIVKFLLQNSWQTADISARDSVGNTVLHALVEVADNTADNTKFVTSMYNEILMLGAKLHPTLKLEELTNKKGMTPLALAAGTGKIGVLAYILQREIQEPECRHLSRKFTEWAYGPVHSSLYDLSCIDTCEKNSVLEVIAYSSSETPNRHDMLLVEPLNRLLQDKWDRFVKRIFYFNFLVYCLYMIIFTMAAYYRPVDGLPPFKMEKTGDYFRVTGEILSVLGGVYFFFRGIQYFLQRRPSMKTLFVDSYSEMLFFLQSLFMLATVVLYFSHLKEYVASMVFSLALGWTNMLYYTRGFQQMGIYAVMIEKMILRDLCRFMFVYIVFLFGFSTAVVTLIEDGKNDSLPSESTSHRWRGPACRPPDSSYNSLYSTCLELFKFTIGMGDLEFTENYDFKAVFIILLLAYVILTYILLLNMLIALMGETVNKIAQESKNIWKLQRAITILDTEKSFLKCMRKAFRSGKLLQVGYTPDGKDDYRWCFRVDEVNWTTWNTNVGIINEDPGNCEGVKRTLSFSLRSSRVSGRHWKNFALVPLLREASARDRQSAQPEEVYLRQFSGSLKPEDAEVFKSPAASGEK
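TRPV1-expressing cells were cultured overnight at 35.5C and loaded with Fluo-8 calcium dye for 40 to 90 min at room temperature. After a 10 s baseline, compound was added and calcium influx was read kinetically for 3 min (ex 480/em 520 nm).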
TRPV1 PAM – potentiators of human vanilloid receptor 1 (TRPV1); Q8NER1; TRPV1-expressing cells, Fluo-8 calcium influx, capsaicin EC20 potentiation; potentiation, % at 8.33 µM; 320,000 tested, 0.02% active; AID 540277; in the data active = potentiation above about 80%; inconclusive = between about 30% and that limit; note: 0% is about no effect
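TRPV1-expressing cells were cultured overnight at 35.5C and loaded with Fluo-8 calcium dye for 40 to 90 min at room temperature. After a 10 s baseline, compound was added and calcium influx was read kinetically for 3 min (ex 480/em 520 nm).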
FUS suppressor – FUS proteinopathy suppression in yeast; S. cerevisiae FUS-expressing, growth rescue, OD600, 24 h; Potency, µM (series often up to 76.6 µM), actives largely listed as activators; 390,000 tested, 0.24% active; AID 1347120;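 note: potency is the fitted concentration of half-maximal effect; plate controls were DMSO vehicle for no effect and reference control for full effect; nearly all actives have a fitted effect of over 55% in size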
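Steps: raffinose overnight preculture; dilution to OD 0.005 in 2% galactose minimal medium; compound addition (concentration series); 24hr at 30C, 99% humidity; absorbance read at 600 nm.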
ELG1 DNA repair – inhibitors of ELG1-dependent DNA repair in HEK293T cells; 330,000 tested, 2.3% active; HEK293T ELG1-luciferase reporter, luminescence, 16 h; DNA damage induced by 5-fluorouridine; Potency, µM (top dose mostly 46.1 µM), for inactives: at the highest dose activity change, negative = inhibition, usual class: inhibitors; note: potency is the fitted concentration of half-maximal effect; % is set by controls: 0 for no effect and ±100 for the full control effect; nearly all actives have a fitted effect of over 55% in size
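In this reporter screen, reduction of luminescence relative to DMSO vehicle indicated activity. Compounds and 5-fluorouridine were added together to 2,000 cells per well, incubated for 16 hr at 37 °C, then developed with ONE-Glo.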
Active calls of the source: *; i = inactive; ? = inconclusive; nt = not tested or not shown. Unless noted, calls come from the whole dose curve; as a rule, active = well fitted curve in the direction sought with a large enough effect; inconclusive = small, poorly fitted or top-dose-only effect, or another doubt; inactive = no such curve, though single readings can be large; an effect the other way counts as inactive or inconclusive.

SMILES | Giardia killer | TRPV1 agonist | TRPV1 PAM | FUS suppressor | ELG1 DNA repair
COc1cccc(C2=NN(C(C)=O)C(c3cn(-c4ccccc4)nc3-c3cccs3)C2)c1 (stereo not drawn) | nt | nt | nt | i | nt
COc1cc(/C=N/Nc2ncc(C(F)(F)F)cc2Cl)cc(OC)c1OC | 5.1 | 2.3 | -0.4 | i | ?
O=C(c1cc(-c2ccccc2)nc2ccccc12)N1CCCc2ccccc21 | -1.9 | 20.5 | -5.5 | i | 18.4µM*
Cc1ccc(Cl)cc1N1CCN(C(=O)C2CCN(S(=O)(=O)c3cccnc3)CC2)CC1 | 0.5 | 3.4 | 11.4 | ? | 0.0%
NC(=O)c1sc2nc3c(c(-c4ccco4)c2c1N)CCCC3 | 1.8 | 1.3 | 0.2 | i | 9.2µM*
CC1=C(C(=O)Nc2ccc(Cl)cc2)C(c2cccs2)n2nc(SCc3cccc(C)c3)nc2N1 (stereo not drawn) | nt | nt | nt | i | nt
CN(C)S(=O)(=O)c1ccc(C(=O)Nc2nnc(-c3ccco3)o2)cc1 | -21.1 | 5.4 | -28.4 | i | ?
Cc1ccc(NC(=O)Cc2ccccc2F)cc1S(=O)(=O)N1CCCCCC1 | 11.5 | ? | -13.0 | i | 11.6µM*
COc1cc(/C=C2\SC(=Nc3ccccc3)N(CCc3c[nH]c4ccccc34)C2=O)ccc1OC(C)C(=O)O (stereo not drawn) | -18.5 | -1.7 | ? | ? | -3.1%
Cc1cc(C)c(NC(=O)C(C)n2c(=O)c(C(F)(F)F)nc3ccccc32)c(C)c1 (stereo not drawn) | nt | nt | nt | i | nt
O=c1[nH]c(C2CCN(S(=O)(=O)Cc3ccccc3)CC2)nc2c1nnn2Cc1ccccc1 | -21.0 | -1.3 | 6.0 | i | 23.1µM*
CN(Cc1ccc(OC(F)F)cc1)C(=O)/C=C/c1ccc(S(=O)(=O)N2CCOCC2)cc1 | -29.5 | nt | nt | ? | 16.4µM*
CCC(=O)N(C1=C(NC)C(=O)c2ccccc2C1=O)C(C)C | -29.7 | 1.3 | 3.5 | i | ?
O=C1OCC(CO)(CO)N=C1NNc1ccccc1[N+](=O)[O-] | -23.4 | -0.5 | -11.8 | i | 7.3µM*
CC(=O)NCCNC(=O)CCCn1c(=O)[nH]c2ccsc2c1=O | nt | nt | nt | i | nt
Cc1cccc(N2CCN(C(=O)C3CCN(S(=O)(=O)N4CCOCC4)CC3)CC2)c1C | 6.0 | 2.3 | -4.6 | ? | 18.3µM*
Cc1ccc(CC(=O)NCCCc2ccccc2)cc1 | -8.8 | 80.3* | -18.6 | i | 15.5%
CCS(=O)(=O)N1CCN(c2ccc(C(=O)NC34CC5CC(CC(C5)C3)C4)cc2[N+](=O)[O-])CC1 | 2.7 | 8.8 | 0.1 | i | 23.1µM*
CCCOc1ccc(/C=N/NC(=O)CSCc2ccc([N+](=O)[O-])cc2)cc1OCC | 1.5 | -3.7 | 7.1 | nt | 23.1µM*
COc1ccc(-c2ccc3c(=O)cc(-c4ccsc4)oc3c2)cn1 | 1.0 | nt | nt | i | -19.7%
COc1cc(C2C(C#N)=C(N)Oc3c2ccc2ccccc32)ccc1OCC(=O)Nc1ccc(C)cc1 (stereo not drawn) | -19.0 | 1.1 | -11.7 | ? | ?
Cc1cc(NC(=O)CSc2nc(C(C)C)nc3c2c(=O)n(C)c(=O)n3C)no1 | -7.8 | -3.4 | 14.4 | i | -20.3%
Cc1cccc(NC(=O)CSc2nnc(CN3CCOCC3)n2C)c1C | 4.7 | 0.5 | 5.1 | i | -3.1%
CCOC(=O)C(CC)Sc1nc2c(c(=O)[nH]c(=O)n2C)n1CCc1ccccc1 (stereo not drawn) | -6.1 | 2.6 | -11.7 | i | 8.2µM*
C=CCC[C@H](Cc1ccc(F)cc1)C(=O)OC[C@@H](Cc1c[nH]c2ccccc12)NC(=O)[C@@H](CC=C)CC(=O)N(CCO)Cc1ccccc1 | -6.1 | nt | nt | ? | 25.9µM*
SMILES | Giardia killer | TRPV1 agonist | TRPV1 PAM | FUS suppressor | ELG1 DNA repair
Cn1c(=O)[nH]c(=O)c2c1nc(CN1CCN(c3cccc(Cl)c3)CC1)n2CCCc1ccccc1 | -0.8 | -0.7 | -9.0 | i | 9.2µM*
CN(Cc1ccc(OC(F)F)cc1)C(=O)C1CCN(S(=O)(=O)c2ccc3c(c2)OCCO3)CC1 | 1.3 | 0.9 | -0.5 | ? | 7.3µM*
COc1ccc(OC)c(NC(=O)c2cc3c(=O)n4cccc(C)c4nc3n2C)c1 | nt | nt | nt | i | nt
O=C(CSc1nc(-c2ccccc2)c(-c2ccccc2)[nH]1)N1CCN(S(=O)(=O)c2ccccc2)CC1 | 0.5 | -0.1 | 4.1 | ? | 16.4µM*
CCCCC(=NCCc1c(C)[nH]c2ccc(OC)cc12)C1=C(O)CC(c2ccccc2)CC1=O (stereo not drawn) | -4.7 | 13.3 | -5.6 | i | 10.3µM*
COc1cccc(CNn2c(-c3cccc(C)c3)nc3ccccc3c2=O)c1O | -16.1 | 17.2 | -11.7 | i | 16.4µM*
CC1=C(c2ccc(C)c(C)c2)S(=O)(=O)N(Cc2ccc(C(=O)NCc3ccccc3F)cc2)C1=O | nt | nt | nt | i | nt
COc1ccccc1N1CCN(C(=S)Nc2ccc3nc(N4CCOCC4)cc(C)c3c2)CC1 | -28.0 | -3.6 | -16.3 | i | 18.3µM*
COc1ccc(-n2c(-c3ccc(Br)cc3)c[n+]3c2CCC3)cc1 | 8.1 | 2.7 | 5.3 | i | 1.83µM*
CCCC[n+]1ccn(-c2nc3ccccc3nc2[N-]S(=O)(=O)c2cccs2)c1 | 1.9 | 12.7 | -3.6 | i | 20.6µM*
O=C(Nc1ccccc1)c1cc(N2CCOCC2)nc2ccccc12 | 5.2 | 29.9 | 0.9 | i | ?
COc1ccccc1C1NC(=O)NC(C)=C1C(=O)OCC1CCCCC1 (stereo not drawn) | nt | nt | nt | i | nt
COc1ccc(OC)c(NC(=O)c2c(N3CCCC3=O)c3cc(OC)ccc3n2C)c1 | nt | nt | nt | i | nt
Cc1ccc(C(=O)N/N=C\c2ccc([N+](=O)[O-])o2)cn1 | ? | nt | nt | i | ?
CC(Oc1ccccc1)C(=O)Nc1nc(-c2ccccn2)cs1 (stereo not drawn) | 10.4 | 12.5 | -4.2 | i | ?
CS(=O)(=O)N1CCN(c2nnc(-c3ccccc3)c3ccccc23)CC1 | 32.1 | 1.7 | 22.6 | i | -21.7%
CC1=C(C(=O)OC(C)C)C(c2ccc(C)o2)C(C(=O)OC(C)C)=C(C)N1 | -20.5 | 23.3 | -37.7 | i | 18.3µM*
COc1cc(C2CC(=O)Nc3ccccc3S2)cc(OC)c1OC (stereo not drawn) | 2.4 | nt | nt | i | 10µM*
COc1cccc(CNC(=O)Cc2c(C)c3cc4c(C)coc4cc3oc2=O)c1 | nt | nt | nt | i | nt
C/C(=N\O)C(C)(C)Nc1cccc(F)c1 | 0.2 | -3.4 | -0.2 | i | 12.7%
Cc1ccc(NC(=O)Cn2c(C)cc(C)c(C#N)c2=O)cc1 | nt | nt | nt | i | nt
COc1ccc2oc(-c3cccc(NC(=O)c4ccc(C#N)cc4F)c3)nc2c1 | nt | nt | nt | i | nt
COc1ccc(C(=O)Nc2ccc(C)c(S(=O)(=O)N3CCCCCC3)c2)cc1 | -1.5 | ? | -0.8 | i | ?
O=C(Cc1ccccc1)NC1CC(=O)N(c2ccc3c(c2)OCCO3)C1 (stereo not drawn) | nt | nt | nt | i | nt
CCn1c(C)nc2cc(-c3nnc(-c4c(-c5ccccc5)noc4C)o3)ccc21 | 5.8 | 7.7 | 3.7 | i | 20.6µM*

Bioassay records deposited in PubChem BioAssay by National Center for Advancing Translational Sciences (NCATS).
